Assay outcomes as filed in PubChem.
An excerpt weighted towards active compounds, which were near 9.4% of everything screened.
HPGD block: blocks human HPGD enzyme activity; P15428; purified HPGD, NADH fluorescence kinetic, PGE2 substrate; Potency, µM, for the others: top-dose activity change, negative = inhibition, most hits filed as inhibitors; 150,000 compounds, 4.3% hits; AID 894; active = well fitted inhibition curve with a large enough effect, not every such curve was filed as active; inconclusive = small, poorly fitted or top-dose-only effect, or another doubt; inactive = no such curve, though single readings can be large or run the other way; also: potency is read from the fitted curve at half-maximal effect; % is scaled to controls: 0 for no effect and ±100 for the full control effect
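20 nM HPGD preincubated 15 min at room temperature with compound in 50 mM Tris-HCl pH 8, 0.01% Tween 20. Started with 1 mM NAD+ and 30 uM prostaglandin E2; NADH fluorescence (360/450 nm) read 5 times over 30-s intervals, last minus first.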
HTT cytoprotect: Huntington cell model cytoprotection by ATP luminescence. PC12 HTT-Q103 induced, cytoprotection, ATP luminescence, 40 h. 230,000 compounds, 0.14% hits. Potency, µM (top dose mostly 56.4 µM), without a hit: cytoprotection (ATP increase), hits mostly activators; also: potency is read from the fitted curve at half-maximal effect; % of control where 0% means no effect; nearly all actives have a fitted effect of over 45% in size
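Compounds were screened for protection of PC12 cells against cell death after tebufenozide induction (100 nM final) of mutant Huntingtin exon 1 (Q103) fused to GFP.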
HttQ103 aggreg: reduces HttQ103-GFP aggregates in PC12 cells; PC12 HttQ103-GFP aggregates, Acumen cytometry, 40 h; Potency, µM (series often up to 46.1 µM), without a hit: at the top dose activity change, negative = inhibition, usual class: inhibitors; 220,000 compounds, 1.1% hits; also: potency is read from the fitted curve at half-maximal effect; % is scaled to controls: 0 for no effect and ±100 for the full control effect; nearly all actives have a fitted effect of over 60% in size
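Ecdysone-promoter PC12 model expressing HTT exon 1 Q103 fused to GFP, induced by tebufenozide at 100 nM final. Compounds titrated; aggregates sized 1–25 µm scored on a 488 nm laser cytometer.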
IMPase Li inh: IMPase inhibition in cells with lithium potentiation. CHO-M1 cells, IP1 TR-FRET (IP-One), carbachol + lithium. Potency, µM (highest dose often 59.4 µM), for inactives: at the top dose activity, negative = IMPase inhibition, hits mostly inhibitors. 210,000 compounds, 0.35% hits. AID 1457;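 also: IP1 builds up when IMPase is blocked and the TR-FRET signal falls; potency is read from the fitted curve at half-maximal effect; plate controls were basal vehicle for no effect and high inhibitor control for full effect; nearly all actives have a fitted effect of over 50% in size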
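CHO cells stably expressing M1 receptor (2000/well) were cultured 16–30 h, then exposed to compounds with a small lithium addition for 30 min at 37C. IP1 was measured by TR-FRET competition; AC50 from Hill fits.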
IMPase inh: IMPase inhibition in cells. AID 901. CHO-M1 cells, IP1 accumulation, HTRF TR-FRET ratio. 120,000 tested, under 10 active. inhibition (IP1 accumulation), % at 46.1 µM. P97697; active = well fitted curve in the direction sought with a large enough effect in the signal ratio, not every such curve was filed as active; inconclusive = small, poorly fitted or top-dose-only effect, or a change in a side signal; inactive = no such curve, though single readings can be large or run the other way; the % refers to the signal ratio;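 also: cells stimulated with carbachol in lithium chloride buffer; plate controls were DMSO basal wells for no effect and reference inhibitor wells for full effect; higher means more IMPase inhibition seen as more IP1 and lower FRET ratio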
Target sequence (P97697 whole entry, looked up): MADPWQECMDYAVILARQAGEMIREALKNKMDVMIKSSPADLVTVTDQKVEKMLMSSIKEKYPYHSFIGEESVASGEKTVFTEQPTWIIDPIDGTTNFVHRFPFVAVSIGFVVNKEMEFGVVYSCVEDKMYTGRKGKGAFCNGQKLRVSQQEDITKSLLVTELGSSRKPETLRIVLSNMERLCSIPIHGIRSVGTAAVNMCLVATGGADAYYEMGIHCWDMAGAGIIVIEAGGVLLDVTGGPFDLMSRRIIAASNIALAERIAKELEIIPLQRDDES
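CHO-M1, 2000 cells/well, cultured 16–30 h; cpd up to 46 uM; carbachol (50 uM solution, stimulation buffer w/ 50 mM LiCl, pH 7.4), 30 min 37C; IP-One TR-FRET, 10 min RT; Ex 320/Em 665, 620; Hill-fit AC50.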
ALDH1A1 block: ALDH1A1 (human) enzyme inhibition; P00352; Purified ALDH1A1, NADH fluorescence, propionaldehyde substrate; Potency, µM (series often up to 75.3 µM), for the others: top-dose activity, negative = inhibition, usual class: inhibitors; 220,000 compounds, 7.3% hits; active = well fitted inhibition curve with a large enough effect, not every such curve was filed as active; inconclusive = small, poorly fitted or top-dose-only effect, or another doubt; inactive = no such curve, though single readings can be large or run the other way;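 also: potency is read from the fitted curve at half-maximal effect; plate controls were no enzyme wells and a reference inhibitor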
Target sequence (P00352 whole entry, looked up): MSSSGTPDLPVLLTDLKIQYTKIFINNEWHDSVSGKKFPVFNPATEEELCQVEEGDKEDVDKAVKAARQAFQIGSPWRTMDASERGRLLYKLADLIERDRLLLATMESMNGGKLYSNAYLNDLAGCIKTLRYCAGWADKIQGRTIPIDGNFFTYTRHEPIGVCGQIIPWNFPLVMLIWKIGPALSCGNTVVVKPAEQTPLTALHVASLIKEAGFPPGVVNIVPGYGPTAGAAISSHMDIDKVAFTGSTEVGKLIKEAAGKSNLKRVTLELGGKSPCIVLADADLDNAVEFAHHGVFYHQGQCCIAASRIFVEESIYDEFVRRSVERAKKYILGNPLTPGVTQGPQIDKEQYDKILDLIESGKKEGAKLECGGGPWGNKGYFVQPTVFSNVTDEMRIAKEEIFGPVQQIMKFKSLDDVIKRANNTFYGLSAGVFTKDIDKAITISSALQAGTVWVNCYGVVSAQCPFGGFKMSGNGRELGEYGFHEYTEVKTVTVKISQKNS
Numbers without * were called inactive; ? = inconclusive; / = no result shown; [ ] = dose if it differs, or a comment. Unless noted, calls follow the shape of the dose curve; as a rule, active = well fitted curve in the direction sought with a large enough effect; inconclusive = small, poorly fitted or top-dose-only effect, or another doubt; inactive = no such curve, though single readings can be large; an effect the other way counts as inactive or inconclusive.

SMILES	HPGD block	HTT cytoprotect	HttQ103 aggreg	IMPase Li inh	IMPase inh	ALDH1A1 block
CCOC(=O)C1=C(C)c2ccccc2N(C(=O)OC)C1(C)C(=O)OCC (stereo not drawn)	?	-23%	/	19%	/	32µM*
Cc1cc2cc(CNC(=O)CC(C)C)ccc2n1C	2.2µM*	-7%	-12%	-12%[38.3 µM]	2	1%
O=C(c1ccccc1)c1ccc(N2CCCC2)cc1	14µM*	-41%	-40%	11%[38.3 µM]	1	?
Cc1ccccc1OCCN1C(=O)c2ccccc2C1=O	28µM*	11%	5%	9%[38.3 µM]	0	8%
COc1ccc(/C=N/NS(=O)(=O)c2ccccc2)cc1OS(=O)(=O)c1ccc(C)cc1	-4%	3%	-2%	6%[38.3 µM]	1	7.1µM*
C/C(=N\NS(=O)(=O)c1ccc([N+](=O)[O-])cc1)c1ccc(NC(=O)c2ccco2)cc1	/	-85%	7%	0%	/	25µM*
O=[N+]([O-])c1ccc(N2CCCCCC2)c(S(=O)(=O)N2CCCCC2)c1	-13%	26%	12%	9%[38.3 µM]	9	25µM*
Cc1oc(-c2ccccc2Cl)nc1CSCC(=O)NC1CCCC1	-23%	-22%	11%[9.22 µM]	25%[38.3 µM]	-3	14µM*
CCCS(=O)(=O)N1CCN(Cc2ccccc2C(F)(F)F)CC1	-7%	-11%	-12%	-7%[38.3 µM]	3	?
O=C(N/N=C/c1cc([N+](=O)[O-])ccc1O)c1ccc2c(c1)OCCO2	-13%	25%[10 µM]	14µM*	1%	/	5%
COc1cccc(Nc2ncc3nc(C)c(=O)n(-c4ccccc4)c3n2)c1	/	-9%	/	4%	/	?
CN(c1ccc(C(=O)N2CCCCC2)cc1)S(=O)(=O)c1ccccc1	0.45µM*	2%	?	25%[38.3 µM]	11	2%
CCCN1CCN(C(=S)Nc2sc(CC)cc2C(=O)OC)CC1	/	-17%[10 µM]	-18%[9.22 µM]	2%	/	-7%
CC(=O)Nc1ccccc1-c1nnc(SCc2ccccc2Cl)[nH]c1=O	16µM*	-12%	-4%	3%[38.3 µM]	0	-3%
COC1=C[C@@H](C)C2CC3OC(=O)C[C@H]4C(C)=C(OC)C(=O)C([C@@]2(C)C1=O)[C@@]34C (stereo partly drawn)	-7%	21%	/	11%	/	4%
COc1ccc(S(=O)(=O)Nc2ccccc2OC)cc1C	-6%	-4%[0.074 µM]	-16%	16%[38.3 µM]	-3	0%
CSc1nnc(NC(=O)c2ccc(C)c(S(=O)(=O)N3CCOCC3)c2)s1	20µM*	-25%	3%	8%[38.3 µM]	3	?
O=C(NCc1ccccc1)c1cccc(COc2ccc3c(c2)CCC3)c1	-8%	-7%[10 µM]	-20%	7%	7	2%
Cc1cc(SCC(=O)NN=C2CCN(C(C)C)CC2)c(C)cc1Br	25µM*	/	-5%	-2%	/	?
O=C1CN(C(=O)c2ccc(Br)o2)C(c2ccccc2)c2cc(Cl)ccc2N1 (stereo not drawn)	-16%	-48%	-28%	10%[38.3 µM]	8	-18%
Cc1ccc(C(=O)NC(=S)Nc2ccccc2C(F)(F)F)c(C)c1	-15%	16%[10 µM]	3%	19%	3	13µM*
Cc1cccc(C)c1OCC(=O)N/N=C/C=C/c1ccco1	/	-14%	?	-7%	/	13µM*
NC(=O)COC(=O)CNC(=O)c1sc2ccccc2c1Cl	/	-7%[10 µM]	3%	?	/	22µM*
Cc1cc(C)n2c(SCC(=O)Nc3ccccc3)nnc2n1	-20%	-12%	10%	-5%[38.3 µM]	-8	-1%
CC(=O)NC(Cc1c[nH]c2ccccc12)C(=O)Nc1ccc2c(c1)OCO2 (stereo not drawn)	-6%	8%	-1%	20%[38.3 µM]	4	11%
SMILES	HPGD block	HTT cytoprotect	HttQ103 aggreg	IMPase Li inh	IMPase inh	ALDH1A1 block
COC(=O)C1=C(C)N=C2SC(C#N)=C(N)N2C1c1cccc(OC)c1 (stereo not drawn)	-10%	11%	10%	26%[38.3 µM]	0	13µM*
CC(=O)N1CCCc2cc(S(=O)(=O)Nc3ccc(C)cc3C)ccc21	-7%	/	-9%	-6%	/	?
CC(=O)c1ccc(N2CCN(C(=O)c3cc4c(s3)CCCC4)CC2)cc1	/	/	-26%	17%	/	22µM*
O=C(O)Cc1cccc(OCCCN(Cc2cccc(C(F)(F)F)c2Cl)CC(c2ccccc2)c2ccccc2)c1	-18%	-334%	/	-22%	/	?
Cc1ccc2c(c1)C(=O)OC(C(=O)Nc1ncc(Cc3ccccc3Cl)s1)C2 (stereo not drawn)	/	/	/	/	-7	/
COc1cccc(-c2ccc3ncnc(NCCN4CCOCC4)c3c2)c1	/	-162%	/	17%	/	?
Cc1ccc2nc3ccc(N4CCCCCCC4)nn3c(=O)c2c1	-27%	-58%	13%	-22%[38.3 µM]	6	10µM*
CC(C(=O)OCC(=O)Nc1ccc2c(c1)OCO2)N1C(=O)c2ccccc2C1=O (stereo not drawn)	-19%	-6%	-6%	61%[38.3 µM]	9	7.1µM*
CC(=O)c1cccc(NC(=O)COc2cc3oc(=O)c(CC(C)O)c(C)c3cc2Cl)c1 (stereo not drawn)	?	14%[10 µM]	3.5µM*	-14%	-8	?
CC(C)(C)c1ccc(Oc2ccc(NC(=O)c3ccco3)cn2)cc1	/	-66%[10 µM]	?	/	/	/
O=C(c1cc2ccccc2o1)N1CCCC1	/	0%[10 µM]	-3%[9.22 µM]	-7%	/	5%
Cc1ccc(Cn2c(Sc3nnc(C)s3)nc3c2c(=O)[nH]c(=O)n3C)cc1	-2%	?	4%	4%[38.3 µM]	7	-18%
COc1ccc(CNC(=O)C2CC(=O)N(c3ccc(OCC(=O)N4CCCCC4)cc3)C2)cc1 (stereo not drawn)	14µM*	7%	-9%	19%[38.3 µM]	-19	?
CCCCC[C@H](O)/C=C/C=C\C/C=C\CCCCCCC(=O)O	-5%	-39%	/	6%	/	1%
Cc1ccc(C(=O)CNc2ccccc2C)cc1	-10%	37%[10 µM]	5%	5%	/	11µM*
COc1ccccc1-c1cc(=O)c2cc(O)ccc2o1	16µM*	2%[1.9 µM]	/	17%	3	17%
Cc1sc2nc(-c3cccnc3)[nH]c(=O)c2c1-c1ccccc1	/	-21%	12%	4%	/	?
COC(=O)C/C=C/C(C)C(OCc1cccc(-c2ccccc2)c1)C1CCCCC1 (stereo not drawn)	/	1%[10 µM]	/	/	/	3%[13.5 µM]
CCC(C)C(=O)NCCc1ccc(S(N)(=O)=O)cc1 (stereo not drawn)	-5%	6%[10 µM]	18%	5%	/	11%
O=C(/C=C/c1ccccc1Cl)NC(=S)Nc1ccccc1C(=O)NC1CCCCC1	28µM*	-14%	-10%	-9%[38.3 µM]	0	22µM*
Cc1ccc(N2C(=O)c3ccccc3C2Nc2ccc(S(=O)(=O)N3CCOCC3)cc2)nc1 (stereo not drawn)	-7%	-15%	-15%	4%[38.3 µM]	-5	?
CCSC(=Nc1ccccc1)C1=C(O)COC1=O	-5%	5%	4%	5%[38.3 µM]	-4	-2%
O=C(NC1CCCCCC1)C(=S)N1CCOCC1	/	13%[10 µM]	3%	4%	/	10µM*
Cc1cc(Cl)ccc1NC(=O)CN1C(=O)C(=O)c2ccccc21	/	/	/	/	2	/
